Records with an inconclusive call do not appear. Entries that show only a call come without a potency. Active and inactive are the calls of the source. Calls come from the whole dose curve; as a rule, active = well fitted inhibition curve with a large enough effect; inconclusive = small, poorly fitted or top-dose-only effect; inactive = flat fitted curve, though single readings scatter.

Lysine-specific demethylase 5B (Homo sapiens), sequence (Q9UGL1 whole entry, looked up): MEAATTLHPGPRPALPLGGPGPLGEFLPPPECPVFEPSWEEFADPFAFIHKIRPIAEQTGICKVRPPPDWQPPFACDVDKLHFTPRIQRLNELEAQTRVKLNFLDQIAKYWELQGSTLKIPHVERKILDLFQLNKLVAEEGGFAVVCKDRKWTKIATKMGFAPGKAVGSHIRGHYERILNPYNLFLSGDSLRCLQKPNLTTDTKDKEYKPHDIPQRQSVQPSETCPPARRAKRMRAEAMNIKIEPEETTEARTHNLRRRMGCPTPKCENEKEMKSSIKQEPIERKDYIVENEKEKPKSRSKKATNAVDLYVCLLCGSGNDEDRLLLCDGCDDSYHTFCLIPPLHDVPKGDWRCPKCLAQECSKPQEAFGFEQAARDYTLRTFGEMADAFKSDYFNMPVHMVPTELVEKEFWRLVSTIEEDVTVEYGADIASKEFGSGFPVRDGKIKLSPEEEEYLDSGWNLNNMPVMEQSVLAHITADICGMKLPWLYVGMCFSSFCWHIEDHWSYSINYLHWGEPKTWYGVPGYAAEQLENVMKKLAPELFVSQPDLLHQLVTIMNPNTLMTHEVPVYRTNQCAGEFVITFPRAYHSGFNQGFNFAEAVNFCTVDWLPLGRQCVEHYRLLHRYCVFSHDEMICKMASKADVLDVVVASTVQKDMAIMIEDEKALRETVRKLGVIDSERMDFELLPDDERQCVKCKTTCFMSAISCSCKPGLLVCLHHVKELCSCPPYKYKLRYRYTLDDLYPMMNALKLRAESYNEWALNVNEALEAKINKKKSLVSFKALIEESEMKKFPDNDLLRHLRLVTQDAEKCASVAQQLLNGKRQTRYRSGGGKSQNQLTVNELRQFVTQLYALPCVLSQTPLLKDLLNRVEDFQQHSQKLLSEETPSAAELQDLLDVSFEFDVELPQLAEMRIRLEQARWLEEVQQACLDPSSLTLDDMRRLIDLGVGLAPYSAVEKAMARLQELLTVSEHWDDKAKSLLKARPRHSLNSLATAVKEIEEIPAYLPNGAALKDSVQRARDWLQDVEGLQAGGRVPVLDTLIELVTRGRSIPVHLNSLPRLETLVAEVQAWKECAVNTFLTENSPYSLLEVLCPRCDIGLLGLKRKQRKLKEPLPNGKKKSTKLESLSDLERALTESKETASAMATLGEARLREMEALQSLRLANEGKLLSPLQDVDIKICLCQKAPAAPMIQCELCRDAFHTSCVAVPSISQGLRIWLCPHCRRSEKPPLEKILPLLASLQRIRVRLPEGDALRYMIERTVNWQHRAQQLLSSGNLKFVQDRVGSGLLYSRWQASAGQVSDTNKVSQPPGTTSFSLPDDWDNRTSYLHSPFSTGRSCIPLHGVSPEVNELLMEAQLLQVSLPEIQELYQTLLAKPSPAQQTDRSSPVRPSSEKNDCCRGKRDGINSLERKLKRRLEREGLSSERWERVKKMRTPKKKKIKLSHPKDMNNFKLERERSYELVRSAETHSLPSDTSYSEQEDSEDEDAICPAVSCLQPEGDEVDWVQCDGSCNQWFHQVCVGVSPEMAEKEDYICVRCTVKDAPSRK

The subject of one experiment is Zika virus NS2B-NS3 protease. Put plainly: Primary screen GU AMC qHTS for Zika virus inhibitors (AID 1347154). Note: nearly all actives have a fitted effect of over 70% in size. The following applies: Zika NS2B-NS3 unlinked protease, AMC fluorogenic substrate; series mostly up to 54.1 µM. The method in brief: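 Unlinked Zika NS2B hydrophilic domain–NS3 protease complex at 25 nM in 10 mM Tris-HCl pH 8.0, 0.01% Tween 20, with an AMC peptide substrate. Fluorescence change (340/450 nm) over 15 min at room temperature, normalized to controls, fitted to 4-parameter Hill.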
A general note: Quantitative high-throughput screening tests each substance at several concentrations.
Take `CNCCC(Oc1ccc(C(F)(F)F)cc1)c1ccccc1` (stereo unspecified): the Potency entry is “inactive”.

Take `Nc1cc(=O)[nH]c(N)n1`: the Potency entry was “inactive”.

In the case of `CN1CCN(C2Cc3ccccc3Sc3ccc(Cl)cc32)CC1` (stereo unspecified), the Potency result is “inactive”.

Turning to `CC(=O)CCC(=O)O`, the Potency entry was “inactive”.

Take `Cc1ncc(COP(=O)(O)O)c(C=O)c1O`: the Potency entry was “inactive”.

Consider `CCN(CC)C(C)CN1c2ccccc2Sc2ccccc21` (stereo unspecified), for which the Potency result is “inactive”.

Consider `CN(C)CCOC(C)(c1ccccc1)c1ccccn1` (stereo unspecified), for which the Potency result was “inactive”.

For `CSc1ccc2c(c1)C(N1CCN(C)CC1)Cc1ccccc1S2` (stereo unspecified), the Potency result is “inactive”.

On to `CN(C)CC[C@@H](c1ccc(Cl)cc1)c1ccccn1`, for which the Potency result was “inactive”.

For the compound `CC(C)C(=O)c1c(C(C)C)nn2ccccc12`, the Potency entry is “inactive”.

`CN(C)CCC=C1c2ccccc2CCc2ccccc21`: the Potency entry was “inactive”.

For the compound `CN(C)CCCN1c2ccccc2Sc2ccc(Cl)cc21`, the Potency result was “inactive”.

Turning to `C[C@H]1O[C@@H](n2cc(F)c(=O)[nH]c2=O)[C@H](O)[C@@H]1O`, the Potency result was “inactive”.

With `CN(C)CCCN1c2ccccc2CCc2ccccc21`, the Potency result was “inactive”.

In the case of `CN(N=O)C(=O)N[C@@H]1[C@@H](O)[C@H](O)[C@@H](CO)O[C@@H]1O`, the Potency result is “inactive”.

Take `CC1=C(CC(=O)O)c2cc(F)ccc2/C1=C\c1ccc(S(C)=O)cc1` (stereo unspecified): the Potency result was “inactive”.

As for `CC(=O)c1ccc2c(c1)N(CCCN(C)C)c1ccccc1S2`, the Potency entry was “inactive”.

With `CCCn1cnc2c1c(=O)n(CCCCC(C)=O)c(=O)n2C`, the Potency result is “inactive”.

With `C[C@]12CC[C@@H]3c4ccc(O)cc4CC[C@H]3[C@@H]1CCC2=O`, the Potency entry was “inactive”.

As for `CC1=C(CC(=O)O)c2cc(F)ccc2/C1=C\c1ccc(S(C)(=O)=O)cc1`, the Potency result was “inactive”.

Regarding `CCCCN(CCCC)CC(O)c1cc(Cl)cc2c1-c1ccc(Cl)cc1/C2=C/c1ccc(Cl)cc1` (stereo unspecified), the Potency result is “inactive”.

`Cc1c(Cl)cccc1Nc1ccccc1C(=O)O`: the Potency result is “inactive”.

Take `C[C@]12C[C@H](O)[C@H]3[C@@H](CCC4=CC(=O)CC[C@@]43C)[C@@H]1CC[C@@H]2C(=O)CO`: the Potency result was “inactive”.

On to `CC(=O)OCC(=O)[C@@]1(O)CC[C@H]2[C@@H]3CCC4=CC(=O)CC[C@]4(C)[C@H]3C(=O)C[C@@]21C`, for which the Potency result was “inactive”.

With `NC(=O)c1ncn([C@@H]2O[C@H](CO)[C@@H](O)[C@H]2O)c1N`, the Potency entry is “inactive”.

For the compound `COC(=O)C1=C(C)NC(C)=C(C(=O)OC)C1c1ccccc1[N+](=O)[O-]`, the Potency result is “inactive”.

On to `C#CCN(C)Cc1ccccc1`, for which the Potency result was “inactive”.

In the case of `CCN(CC)CCOC(=O)C1(C2CCCCC2)CCCCC1`, the Potency result was “inactive”.

Turning to `CSc1ccc2c(c1)N(CCC1CCCCN1C)c1ccccc1S2` (stereo unspecified), the Potency entry is “inactive”.

For `CCCCCCCCCCCCCCCC(=O)NCCO`, the Potency result is “inactive”.

For `NC1CCN(c2cccc(Cl)n2)CC1`, the Potency entry was “inactive”.

For the compound `CNCC(O)c1ccc(O)c(O)c1` (stereo unspecified), the Potency result was “inactive”.

`C[C@H](NC(CCc1ccccc1)C(=O)O)C(=O)N1CCC[C@H]1C(=O)O` (stereo partly specified): the Potency entry was “inactive”.

As to `CC(CN(C)C)CN1c2ccccc2CCc2ccccc21` (stereo unspecified), the Potency result was “inactive”.

A further experiment has as its target Lysine-specific demethylase 5B (Homo sapiens) (UniProt Q9UGL1). As to the kind of experiment: Optimization screen for KDM5B Histone Demethylases FDH coupled qHTS against the LOPAC library (AID 1347166). The following applies: KDM5B demethylation, FDH-coupled NADH fluorescence (FDH is formaldehyde dehydrogenase); series mostly up to 57.5 µM. The method in brief:
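KDM5BDeltaAP (200nM final) in 50mM HEPES pH 7.5, 0.01% Tween-20 was preincubated with compound for 10 min at room temperature. A substrate mix of 12.5uM H3K4Me3, 25uM a-ketoglutarate, ascorbate, Fe2+, NAD+ and formaldehyde dehydrogenase was then added. NADH fluorescence (340/450 nm) was read initially and after 30 min.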
For the compound `CNCCC(Oc1ccc(C(F)(F)F)cc1)c1ccccc1` (stereo unspecified), the compound was classed as inactive.

Consider `Nc1cc(=O)[nH]c(N)n1`, for which the call was inactive.

With `CN1CCN(C2Cc3ccccc3Sc3ccc(Cl)cc32)CC1` (stereo unspecified), the compound was called inactive.

As for `CCN(CC)C(C)CN1c2ccccc2Sc2ccccc21` (stereo unspecified), the call was inactive.

Take `CN(C)CCOC(C)(c1ccccc1)c1ccccn1` (stereo unspecified): the call was inactive.

On to `CSc1ccc2c(c1)C(N1CCN(C)CC1)Cc1ccccc1S2` (stereo unspecified), for which the result was inactive.

Regarding `CN(C)CC[C@@H](c1ccc(Cl)cc1)c1ccccn1`, the call was inactive.

Take `CC(C)C(=O)c1c(C(C)C)nn2ccccc12`: the result was inactive.

For `CN(C)CCC=C1c2ccccc2CCc2ccccc21`, the call was inactive.

`CN(C)CCCN1c2ccccc2Sc2ccc(Cl)cc21`: the compound was classed as inactive.

Consider `CN(C)CCCN1c2ccccc2CCc2ccccc21`, for which the call was inactive.

As to `CCCn1cnc2c1c(=O)n(CCCCC(C)=O)c(=O)n2C`, the result was inactive.

`C[C@]12CC[C@@H]3c4ccc(O)cc4CC[C@H]3[C@@H]1CCC2=O`: the outcome was inactive.

For the compound `CC1=C(CC(=O)O)c2cc(F)ccc2/C1=C\c1ccc(S(C)(=O)=O)cc1`, the result was inactive.

For `C[C@]12C[C@H](O)[C@H]3[C@@H](CCC4=CC(=O)CC[C@@]43C)[C@@H]1CC[C@@H]2C(=O)CO`, the compound was classed as inactive.

In the case of `CC(=O)OCC(=O)[C@@]1(O)CC[C@H]2[C@@H]3CCC4=CC(=O)CC[C@]4(C)[C@H]3C(=O)C[C@@]21C`, the compound was classed as inactive.

With `C#CCN(C)Cc1ccccc1`, the call was inactive.

With `CCN(CC)CCOC(=O)C1(C2CCCCC2)CCCCC1`, the compound was called inactive.

Take `CSc1ccc2c(c1)N(CCC1CCCCN1C)c1ccccc1S2` (stereo unspecified): the call was inactive.

As to `CCCCCCCCCCCCCCCC(=O)NCCO`, the result was inactive.

`NC1CCN(c2cccc(Cl)n2)CC1`: the result was inactive.

As to `CC(CN(C)C)CN1c2ccccc2CCc2ccccc21` (stereo unspecified), the result was inactive.

System in another experiment: not listed separately
As to the kind of experiment: qHTS to identify inhibitors of the type 1 interferon - major histocompatibility complex class I in skeletal muscle: primary screen against the NCATS LOPAC collection (AID 1347405).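 Note: lytic HiBiT luminescence reporting HLA-B protein level.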 The following applies: iHSKM muscle cells, IFN-b-induced MHC-I HiBiT luminescence, 24 h; series mostly up to 45.9 µM. The method in brief: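 After 24 h at 37 C with compounds (7-point, 1:4.3 dilutions, 46 uM top final) plus 4 ng/ml IFN-beta, luminescence from lytic HiBiT detection was measured. HLA-B*08:01 in C25cl48 myoblasts carried an endogenous C-terminal HiBiT tag; medium lacked dexamethasone.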
`Nc1cc(=O)[nH]c(N)n1`: the Potency result was “inactive”.

For `CCN(CC)C(C)CN1c2ccccc2Sc2ccccc21` (stereo unspecified), the Potency entry was “inactive”.

For the compound `CN(C)CCOC(C)(c1ccccc1)c1ccccn1` (stereo unspecified), the Potency result was “inactive”.

As for `CN(C)CC[C@@H](c1ccc(Cl)cc1)c1ccccn1`, the Potency result is “inactive”.

For the compound `CC(C)C(=O)c1c(C(C)C)nn2ccccc12`, the Potency entry is “inactive”.

For `CN(C)CCC=C1c2ccccc2CCc2ccccc21`, the Potency result is “inactive”.

In the case of `C[C@H]1O[C@@H](n2cc(F)c(=O)[nH]c2=O)[C@H](O)[C@@H]1O`, the Potency entry was “inactive”.

In the case of `CC1=C(CC(=O)O)c2cc(F)ccc2/C1=C\c1ccc(S(C)=O)cc1` (stereo unspecified), the Potency entry is “inactive”.

As for `CC(=O)c1ccc2c(c1)N(CCCN(C)C)c1ccccc1S2`, the Potency entry is “inactive”.

In the case of `CCCn1cnc2c1c(=O)n(CCCCC(C)=O)c(=O)n2C`, the Potency entry is “inactive”.

In the case of `C[C@]12CC[C@@H]3c4ccc(O)cc4CC[C@H]3[C@@H]1CCC2=O`, the Potency result was “inactive”.

With `CC1=C(CC(=O)O)c2cc(F)ccc2/C1=C\c1ccc(S(C)(=O)=O)cc1`, the Potency result was “inactive”.

On to `CCCCN(CCCC)CC(O)c1cc(Cl)cc2c1-c1ccc(Cl)cc1/C2=C/c1ccc(Cl)cc1` (stereo unspecified), for which the Potency entry was “inactive”.

Take `C[C@]12C[C@H](O)[C@H]3[C@@H](CCC4=CC(=O)CC[C@@]43C)[C@@H]1CC[C@@H]2C(=O)CO`: the Potency result is “inactive”.

`CC(=O)OCC(=O)[C@@]1(O)CC[C@H]2[C@@H]3CCC4=CC(=O)CC[C@]4(C)[C@H]3C(=O)C[C@@]21C`: the Potency entry is “inactive”.

In the case of `C#CCN(C)Cc1ccccc1`, the Potency result was “inactive”.

As to `CCN(CC)CCOC(=O)C1(C2CCCCC2)CCCCC1`, the Potency result was “inactive”.

Consider `CNCC(O)c1ccc(O)c(O)c1` (stereo unspecified), for which the Potency entry was “inactive”.

Consider `C[C@H](NC(CCc1ccccc1)C(=O)O)C(=O)N1CCC[C@H]1C(=O)O` (stereo partly specified), for which the Potency entry is “inactive”.

For the compound `CC(CN(C)C)CN1c2ccccc2CCc2ccccc21` (stereo unspecified), the Potency entry was “inactive”.

For the origin of these results see PubChem BioAssay (NCATS).
